Composite z-score data for 29 compounds are collected here from PubChem BioAssay.

This assay deals with Sam68 (KHDRBS1). In words: compounds binding KHDRBS1 protein – biochemical, small-molecule microarray, 635 nm fluorescence, primary screen (AID 1125).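 Note: score merges 667 nm channel intensity with signal to noise over triplicate slides.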 Conditions: higher = more signal.
`O=C(O)C1=CC[C@H]2C(=O)N(c3ccccc3)C(=O)[C@@H]12` had a composite z-score of 1.31.

In turn, `CCc1cccc(NC(=O)O[C@H]2[C@H](OC(=O)Nc3ccccc3-c3ccccc3)[C@H](OC(=O)Nc3ccccc3-c3ccccc3)[C@@H](OC)O[C@@H]2CO)c1` had a composite z-score of 1.28.

Regarding `C=C(COC)/C(=C/C[C@@H](OC(C)=O)c1cccc(OCCO)c1)c1cnc2ccccc2c1`, the composite z-score is 0.965.

Compound `Cc1ccc(S[C@]2(C(=O)NCc3ccccc3)CC(=O)N(Cc3ccccc3C(F)(F)F)[C@@H]2c2ccc(CO)cc2I)cc1` showed a composite z-score of -0.0245.

`COCCOC(=O)N1C(=O)[C@@]2(c3cc(C#CC4(O)CCCCCC4)ccc31)[C@H](C(N)=O)[C@H]1C(=O)O[C@H](c3ccccc3)[C@H](c3ccccc3)N1[C@@H]2c1ccc(OCCO)cc1` yielded a composite z-score of 1.3.

For `COc1c(C)cc(-c2cc3c(c(CCc4ccccc4)n2)[Si](C(C)C)(C(C)C)O[C@H]3c2ccccc2)cc1C`, the composite z-score was -0.423.

In turn, `COC(=O)[C@@]1(Cc2ccc(F)cc2)[C@H]2c3cc(C(=O)N(C)C)n(Cc4cccc5ccccc45)c3C[C@H]2CN1C(=O)c1ccccc1` had a composite z-score of 0.343.

`CC(C)C[C@@H]1NC(=O)[C@@H]2C[C@H](C(=O)NCCCCCNC(=O)CS)[C@H](c3ccc(O)cc3)N2C1=O` had a composite z-score of 0.92.

In turn, `C=C[C@@H](CO)NS(=O)(=O)c1ccc(Br)cc1` gave a composite z-score of -2.22.

In turn, `COC(=O)[C@@]1(Cc2ccc(F)cc2)[C@H]2c3cc(C(=O)N(C)C)n(CCF)c3C[C@H]2CN1C(=O)c1ccccc1` had a composite z-score of 0.706.

Compound `COC(=O)[C@@]1(Cc2ccccc2)[C@H]2c3cc(C(=O)N(C)C)n(Cc4nc5ccccc5[nH]4)c3C[C@H]2CN1C(=O)c1ccccc1` returned a composite z-score of 1.24.

For the compound `C=C(C(=O)CC[C@@H](OC(=O)c1ccccc1-c1ccccc1C(=O)O)c1ccc(OCCO)cc1)C(C)C`, the composite z-score stood at 0.929.

`COCCOC(=O)N1C(=O)[C@@]2(c3cc(C#CCCO)ccc31)[C@H](C(=O)N1CCN(c3ncccn3)CC1)[C@H]1C(=O)O[C@H](c3ccccc3)[C@H](c3ccccc3)N1[C@@H]2c1ccc(OCCO)cc1` had a composite z-score of 1.29.

As to `O=C1OC[C@@H](c2ccccc2)n2cc(/C=C/c3ccccc3)cc21`, the composite z-score was -1.14.

Compound `CCOC(=O)C[C@H]1[C@H](OC(=O)c2cc3ccccc3oc2=O)[C@@H](NC(=O)Cc2ccc(OC)cc2)c2cc(OCCCO)ccc2N1C(=O)Cc1ccc(OC)cc1` showed a composite z-score of 0.23.

`C=CCN1C(=O)[C@@]2(O[C@@H](CCO)[C@H]([Si](C)(C)c3ccc(OC)cc3)[C@H]2C)c2cc(N3CCCCC3=O)ccc21`: the composite z-score was 0.702.

With `COc1ccc(CCNC(=O)[C@@]2(C)c3ccccc3C(=O)N(Cc3ccc(OC(F)(F)F)cc3)[C@H]2c2ccc(CO)cc2)cc1`, the composite z-score is 1.3.

Compound `COC(=O)[C@@]1(Cc2ccccc2)[C@H]2c3cc(C(=O)N(C)C)n(CCF)c3C[C@H]2CN1C(=O)c1ccccc1` gave a composite z-score of 0.302.

For the compound `COc1ccc(NN2C(C(O)c3ccc(F)cc3)C=CC3C(=O)N(C4CCCCC4)C(=O)C32)cc1` (centres undefined), the composite z-score was 1.29.

Turning to `COC(=O)[C@@]1(Cc2ccc(F)cc2)[C@H]2c3cc(C(=O)N(C)C)n(Cc4ccsc4Br)c3C[C@H]2CN1C(=O)c1ccccc1`, the composite z-score worked out at 0.0161.

`COc1ccc(NN2C(C(O)c3ccccc3)C=CC3C(=O)N(C4CCCCC4)C(=O)C32)cc1` (centres undefined) registered a composite z-score of 1.32.

In the case of `C=CC[C@H](OC(=O)Nc1ccc(SC)cc1)c1ccc(O)c(F)c1`, the composite z-score was -1.28.

The compound `CO[C@H]1O[C@H](CO)[C@@H](OC(=O)CCc2ccccc2)[C@@H]2OC(=O)[C@@H](Cc3ccc4ccccc4c3)C/C=C/C[C@H](Cc3ccc4ccccc4c3)C(=O)O[C@@H]12` registered a composite z-score of -0.183.

Regarding `COC(=O)[C@H](Cc1ccccc1)N1CC(C)(OC)O[C@@H](Cc2ccccc2)[C@H]1/C=C/C1CC1` (some centres undefined), the composite z-score amounted to 0.417.

With `C[C@H]1C2[C@H](Cc3ccccc3)NC(=O)[C@]23C(=O)N[C@@H](Cc2ccccc2)C(=O)N2CCC[C@H]2C(=O)NC/C=C/CC/C=C/C3[C@@H]2O[C@]12C` (some centres undefined), the composite z-score was found to be 0.868.

For the compound `C=C(C(=O)CC[C@@H](OC(=O)c1ccccc1-c1ccccc1C(=O)O)c1cccc(OCCO)c1)C(C)C`, the composite z-score is 0.152.

`C=C(CCCC)C(=O)CC[C@H](OC(=O)c1ccccc1-c1ccccc1C(=O)O)c1cccc(OCCO)c1` yielded a composite z-score of 0.225.

Take `C=C(CCCC)/C(=C/C[C@@H](OC(C)=O)c1cccc(OCCO)c1)c1cc(C(=O)OC)ccc1OC`: the composite z-score worked out at 0.71.

On to `CCCCCN1CC=CC23O[C@@H]4/C=C\CCCOC(=O)C4[C@H]2C(=O)N(CCO)[C@@H]3C1=O` (some centres undefined), for which the composite z-score stood at 0.428.
